# Mtb MenB inh – M. tuberculosis MenB inhibitors, primary screen, biochemical, absorbance. inhibition, % (test concentration not listed). 1,4-dihydroxy-2-naphthoyl-CoA synthase (Mycobacterium tuberculosis (strain ATCC 25618 / …. MenB enzyme assay, absorbance read-out. 100,000 tested, 0.43% active; in the data active means inhibition above about 21%, passing the limit was not always enough
# Target sequence (P9WNP5 whole entry, looked up): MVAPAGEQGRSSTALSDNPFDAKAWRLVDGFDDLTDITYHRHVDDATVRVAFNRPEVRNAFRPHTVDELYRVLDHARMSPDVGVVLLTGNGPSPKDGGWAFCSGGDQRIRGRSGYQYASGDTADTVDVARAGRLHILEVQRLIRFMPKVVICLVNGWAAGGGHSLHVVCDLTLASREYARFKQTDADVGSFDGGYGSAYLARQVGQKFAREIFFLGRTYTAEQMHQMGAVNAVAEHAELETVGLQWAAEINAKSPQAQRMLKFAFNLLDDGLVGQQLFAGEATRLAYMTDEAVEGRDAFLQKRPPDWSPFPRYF
# MbtI inh – MbtI salicylate synthase inhibitors, primary screen, biochemical, fluorescence intensity; AID 493033, 2011; inhibition, % (concentration not given with the values); purified MbtI enzyme, fluorescence intensity read-out; P9WFX0; 100,000 tested, 0.89% active; in the data active means inhibition mostly above about 56%, no sharp cut-off; inactive means mostly below about 77%
# AID504770 – growth inhibition of E. coli YBA685, primary screen, V. cholerae RctB inhibitors | 130,000 tested, 0.27% active | z-score (concentration not given with the values) | E. coli YBA685 rctB-dependent plasmid, OD600 growth, 3 h; stronger effect = lower value | AID 504770, 2011; in the data active means z-score below about -2, passing the limit was not always enough
# PV pol inh – poliovirus RdRp elongation inhibitors, primary screen, biochemical, fluorescence polarization, total intensity; Genome polyprotein (Poliovirus type 1 (strain Mahoney)), P03300; poliovirus polymerase elongation; stronger effect = lower value; % elongation, % (compound at 16.7 µg/mL); 150,000 tested, 0.66% active; AID 588519, 2011; in the data active means % elongation below about 90%
# Hits are given with their value; 0 = inactive; - = no result given. Hits are enriched below; roughly 1.5% of the tested compounds scored in any of these assays.
SMILES,Mtb MenB inh,MbtI inh,AID504770,PV pol inh
O=C(CC(C(=O)O)c1cccc(Cl)c1)c1ccccc1 (centres undefined),-,-,0,-
NN=C(c1ccccc1)c1ccccc1,0,0,0,0
Clc1nc(Cl)nc(NCCC2=CCCCC2)n1,0,0,0,78
Cn1ccnc1P(=S)(c1nccn1C)N1CCOCC1,0,87,0,80
CC(=S)N1CCN(C(C)=S)CC1,0,-,0,0
N#Cc1c(N)[n+]([O-])c2ccccc2[n+]1[O-],0,0,-4.4,0
O=C(/C=C/c1ccccc1Cl)Nc1ncn[nH]1,0,-,0,67
O=C(CSc1ccccc1Cl)c1ccco1,-,0,0,0
Cc1ccccc1N1CCN(C(=O)c2c(C)oc3cc4c(C(=O)N5CCN(c6ccccc6C)CC5)c(C)oc4cc23)CC1,0,0,-3.3,0
C=COC(=O)CSc1nc(C)cc(C)c1C#N,0,-,0,86
CC(=O)N1CCN(c2nc(N)c3c(N)nc4c(c3c2C#N)CC(=O)N4C)CC1,0,0,0,18
CC1CN(c2nnc(-c3cccs3)c3ccccc23)CC(C)O1 (centres undefined),0,0,-2.5,0
CC(C)Sc1n[nH]c(=S)s1,0,98,0,88
CC1(C)OC(c2ccccc2)CC1=O (centres undefined),0,0,0,0
Cc1ccc(OC(=O)c2ccno2)cc1,-,-,0,-
Cc1oc2c(c1C(=O)NCCCN1CCOCC1)C(=O)c1ccccc1C2=O,0,0,0,0
COC(=O)Cc1coc2cc(C)c(Cl)cc12,0,0,0,0
CN(C)C(=O)CN1CCNCC1,0,0,0,0
COc1cccc(-c2cc(C(=O)NC3CC3)[nH]n2)c1,0,0,0,0
Cc1cc(C)c2c(N)c(C3=NC(C)(C)Cc4ccccc43)sc2n1,0,-,0,0
C=CCOC(=O)COc1ccc2c(CC)cc(=O)oc2c1,0,0,0,0
CCN(CC)CCNC(=O)c1cc2c(-c3cccc(OC)c3)nn(C)c2s1,-,-,-,83
CN(C)S(=O)(=O)c1ccc2oc(=S)[nH]c2c1,0,0,0,88
CC(C)Cc1cc(C(=O)O)nc(=O)[nH]1,38,0,0,0
Cc1ccc(C(=O)NC2(O)C(=O)c3ccccc3C2=O)cn1,-,-,0,-
SMILES,Mtb MenB inh,MbtI inh,AID504770,PV pol inh
N#Cc1cc2c(cc1C#N)Oc1ccccc1O2,0,0,0,0
Cc1cc(=S)[nH]c2ccccc12,0,61,0,0
O=S(=O)(NCc1ccc2c(c1)CCO2)c1ccc(C(F)(F)F)cc1,0,0,0,0
CC(C)C(c1nnnn1Cc1ccccc1)N1CCN(c2ccccc2)CC1 (centres undefined),32,0,0,0
COCCn1c(C)cc(/C=N/n2c(C)nc3ccccc3c2=O)c1C,0,0,0,0
O=C(O)CCCC(=O)Nc1ccc(C(=O)N2CCCCC2)cc1,33,0,0,0
CCN(CC)C(=O)CN1CCN(c2cccc(Cl)c2)CC1,33,0,0,0
CCCC(C)C(=O)Nc1ccc(F)cc1 (centres undefined),0,0,0,0
CCN(CC)C(=O)CSc1n[nH]c(=S)s1,0,91,0,0
Cc1ccc(C(=O)CSC#N)o1,0,-,-3.1,0
CC(C)(C)n1ncc(O)c(Cl)c1=O,0,0,0,0
Cc1ccc(C)n1CCN(C(C)C)C(C)C,0,0,0,0
N#Cc1c(=O)n(O)c2ccccc2[n+]1[O-],0,0,-4.3,0
NS(=O)(=O)c1ccc(-c2ccc(/C=C3\SC(=S)N(Cc4ccccc4)C3=O)o2)cc1,0,-,0,0
O=C(NC1(O)C(=O)c2ccccc2C1=O)c1ccccc1,0,0,0,67
O=C(N[C@@H](CO)[C@H](O)c1ccc([N+](=O)[O-])cc1)C(Cl)Cl,0,0,-2.7,0
Cn1c(CC2Sc3ccccc3NC2=O)n[nH]c1=S (centres undefined),0,0,0,0
O=c1c(Br)cccc(Br)c1O,0,0,-3.5,0
CC(Sc1ncnc2sc3c(c12)CCCC3)C(=O)O (centres undefined),0,-,-3.4,0
NCCn1ccc2ccccc21,0,0,0,0
CS(=O)(=O)Cc1nc2ccccc2[nH]1,0,0,0,0
CCOC(=O)C(C#N)C(=O)c1ccc(N)cc1 (centres undefined),0,-,0,80
COc1cc(NC(=O)C(C)OC(=O)C23CC4CC(CC(NC(C)=O)(C4)C2)C3)cc(OC)c1 (centres undefined),0,0,0,0
CCn1c(SCC(=O)Nc2cccc(Cl)c2C)nnc1C1CC1,0,0,0,0
CC1=C(C)CC2C(=O)N(c3ccc(N4CCOCC4)cc3)C(=O)C2C1 (centres undefined),-,0,0,0
SMILES,Mtb MenB inh,MbtI inh,AID504770,PV pol inh
Cn1cc(P(=S)(N2CCOCC2)N2CCOCC2)cc1P(=S)(N1CCOCC1)N1CCOCC1,0,0,0,0
COCCCNC(=O)c1cc2c(-c3cccc(OC)c3)nn(C)c2s1,-,-,-,0
COc1ccc(NC(=O)CSc2nnc(C)n3c2cc2sccc23)cc1,0,0,0,0
O=C1CSC(=S)N1/N=C/c1cc(Br)cc(Br)c1O,0,0,0,90
NC(=O)c1c(N)sc2c1CCCCC2,0,0,0,78
S=c1nccc(-c2ccccc2)[nH]1,0,0,0,83
O=C(Nc1ccc(N2CCCCC2)cc1)Nc1ccccc1OC(F)(F)F,-,-,0,-
O=C(CS(=O)(=O)Cc1ccccc1)Nc1ccccn1,36,0,0,0
COc1cccc(OC)c1C(=O)N(C(=O)c1c(OC)cccc1OC)c1oc(-c2ccco2)c(-c2ccco2)c1C#N,0,0,0,0
O=C(O)CCSc1n[nH]c(=S)s1,0,0,0,0
CCSc1nc(C(=O)O)cc(=O)[nH]1,-,-,0,-
CCCCN(Cc1ccccc1)C(=O)C1CCN(Cc2cccc(O)c2)CC1,0,-,0,0
O=C(O)CCCN1C(=O)C(O)=C(C(=O)/C=C/c2ccccc2)C1c1ccccc1 (centres undefined),0,0,0,0
Cc1cc(C)n(CCCO)c(=O)c1C#N,0,0,-2.9,0
Cc1c(NC(=O)C2Cc3ccccc3CN2S(=O)(=O)c2ccccc2F)c(=O)n(-c2ccccc2)n1C (centres undefined),0,0,0,0
N/C(=N\O)c1cccc(/C(N)=N/O)n1,47,-,0,0
CCCCC1(O)CCN(Cc2ccccc2)CC1,-,-,0,-
N#Cc1c(N(C(=O)/C=C/c2ccco2)C(=O)/C=C/c2ccco2)oc(-c2ccco2)c1-c1ccco1,0,0,0,89
CCCN1CCN(C(=O)C2CCS(=O)(=O)C2)CC1 (centres undefined),0,0,0,0
